Results filed as inconclusive are left out. Entries that show only a call come without a potency. Calls of active or inactive are those of the source. Unless noted, calls come from the whole dose curve.
Key:
[1] = Nuclear factor erythroid 2-related factor 2/antioxidant responsive element (Nrf2/ARE) small molecule agonists: qHTS cell viability counter screen in human keratinocytes (AID 1919968; active = well fitted curve in the direction sought with a large enough effect in the repeat runs; an effect the other way counts as inactive or inconclusive; note: nearly all actives have a fitted effect of over 55% in size)
Summary of the method: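 Measured as CellTiter-Fluor fluorescence, this readout tracks cytotoxicity in the same wells as the ARE-luciferase screen. HaCaT reporter cells (1,500/well) received compounds after a 5 h pre-incubation and were exposed for 23 h.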

[2] = Nuclear factor erythroid 2-related factor 2/antioxidant responsive element (Nrf2/ARE) small molecule agonists: luciferase reporter gene qHTS assay in human keratinocytes (AID 1919969); note: nearly all actives have a fitted effect of over 35% in size; note: potency is the fitted concentration of half-maximal effect
[3] = target: Gonadotropin-releasing hormone receptor (Homo sapiens) (UniProt P30968); test: Human gonadotropin-releasing hormone receptor (GnRHR) small molecule agonists, calcium flux assay in GnRHR-HEK293 cells (AID 1920063); note: nearly all actives have a fitted effect of over 35% in size
Summary of the method: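 Fluorescence kinetics (480 nm excitation, 540 nm emission; 3 min, 1 s steps) report calcium mobilisation in human GnRHR-HEK293 cells in agonist mode. Dye incubation: 1 h, 37 C.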

[4] = target: KiSS-1 receptor (Homo sapiens) (UniProt Q969F8); test: Human kisspeptin (KISS1R) small molecule agonists, calcium flux assay in KISS1R-HEK293 cells (AID 1920064; active = well fitted curve in the direction sought with a large enough effect in the repeat runs; an effect the other way counts as inactive or inconclusive)
Summary of the method: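 Measures KISS1R agonism through calcium-sensitive dye fluorescence in stably transfected HEK293 cells, read for 3 min after pin-tool compound delivery; 15-point titrations in triplicate.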

[5] = G protein-coupled receptor (GPCR) small molecule agonists, calcium flux assay: HEK293 wild type cell line counter screen (AID 1920065)
Summary of the method: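 Readout: fluorescence at 480 nm excitation/540 nm emission, sampled at 1 s intervals for 3 min. Cells had been cultured 18 h, then dye-loaded 1 h at 37 C before compound or ATP addition.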

[6] = p53 small molecule agonists, cell-based qHTS assay with human liver microsomes: qHTS cell viability counter screen (AID 1963579); note: nearly all actives have a fitted effect of over 45% in size
Summary of the method: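 After the 460/530 nm beta-lactamase read, CellTiter-Glo was added to the same wells and luminescence measured after 30 min at room temperature, giving viability of p53RE-bla cells treated 16 h with compounds plus microsomes and NADPH.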

[7] = p53 small molecule agonists, cell-based qHTS assay with rat liver microsomes: qHTS cell viability counter screen (AID 1963580); note: nearly all actives have a fitted effect of over 45% in size
Summary of the method: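 HCT-116 p53RE-bla, 4,000 cells/well, 5 h pre-incubation; cpd + rat liver microsomes 0.5 mg/mL + NADPH 0.5 mg/mL (final); 16 h, 37 C; CellTiter-Glo, 30 min RT; luminescence.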

[8] = p53 small molecule agonists, cell-based qHTS assay: qHTS cell viability counter screen (AID 1963581); note: nearly all actives have a fitted effect of over 45% in size
Summary of the method: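 In the same plates used for the p53 bla reporter, HCT-116 cells given compounds for 16 h at 37 C received CellTiter-Glo; luminescence was recorded 30 min later at room temperature.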

[9] = target: 5-hydroxytryptamine receptor 2A (Homo sapiens) (UniProt P28223); test: 5-hydroxytryptamine receptor 2A (HTR2A) small molecule antagonists, cell-based qHTS assay (AID 1963586); note: nearly all actives have a fitted effect of over 45% in size
Summary of the method: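 Antagonist-mode intracellular calcium assay: DOI (4 nM) added after 5 min compound pre-incubation at room temperature to dye-loaded HTR2A-CHO cells. Fluorescence followed for 3 min, sampled every second.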

[10] = target: 5-hydroxytryptamine receptor 2A (Homo sapiens) (UniProt P28223); test: 5-hydroxytryptamine receptor 2A (HTR2A) small molecule agonists, cell-based qHTS assay (AID 1963587); note: nearly all actives have a fitted effect of over 30% in size
Summary of the method: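 Kinetic calcium-flux fluorescence (2 min, 1 sec intervals) after compound addition in agonist mode. HTR2A-CHO cells were cultured 18 h, then dye-loaded 1 h at 37 C.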

[11] = target: Muscarinic acetylcholine receptor M1 (Homo sapiens) (UniProt P11229); test: Cholinergic receptor muscarinic 1 (CHRM1) small molecule antagonists, cell-based qHTS assay (AID 1963588); note: nearly all actives have a fitted effect of over 40% in size
Summary of the method: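 CHRM1-CHO calcium-flux assay, antagonist mode. Cells were seeded 18 h, dye-loaded 1 h at 37 C and given compound for 5 min at RT, then acetylcholine was added at 50nM. FDSS fluorescence was read 3 min; 15 concentrations, three runs.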

[12] = target: Muscarinic acetylcholine receptor M1 (Homo sapiens) (UniProt P11229); test: Cholinergic receptor muscarinic 1 (CHRM1) small molecule agonists, cell-based qHTS assay (AID 1963589); note: nearly all actives have a fitted effect of over 35% in size
Summary of the method: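 Each compound was tested at 15 concentrations across three independent runs on dye-loaded CHO cells stably expressing human CHRM1, reading intracellular calcium fluorescence kinetically at 1 sec intervals.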

[13] = target: D(2) dopamine receptor (Homo sapiens) (UniProt P14416); test: Dopamine D2 receptor (DRD2) small molecule agonists, cell-based qHTS assay (AID 1963594); note: nearly all actives have a fitted effect of over 35% in size
Summary of the method: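 cAMP accumulation in DRD2-HEK293 cells measured by HTRF after 1 h detection; compounds added 10 min before NKH477 (200nM […]) forskolin-analogue stimulation, 30 min at room temperature, with Ro20-1724 present at 0.1 mM final.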

[14] = cAMP Responsive Elements (CRE) small molecule agonists, cell-based qHTS assay (AID 1963590)
Summary of the method: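 Cell line: CRE-bla HEK 293T; medium DMEM/10% dialyzed FBS/0.1 mM NEAA/1 mM pyruvate/25 mM HEPES; 3 h compound exposure; beta-lactamase FRET readout after 2 h substrate loading at RT.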

[15] = cAMP Responsive Elements (CRE) small molecule antagonists, cell-based qHTS assay (AID 1963591; active = well fitted inhibition curve with a large enough effect in the signal ratio in the repeat runs, not every such curve was filed as active; the % refers to the signal ratio)
Summary of the method: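 Inhibition of NKH477-driven (0.25 uM final) CRE-beta-lactamase signal in HEK293T cells, 3 h compound exposure at 37 °C, detected by FRET substrate fluorescence.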

[16] = target: Beta-2 adrenergic receptor (Homo sapiens) (UniProt P07550); test: Adrenergic beta2 receptor (ADRB2) small molecule antagonists, cell-based qHTS assay (AID 1963592); note: series mostly up to about 92 µM; nearly all actives have a fitted effect of over 50% in size
Summary of the method: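 Cells (CHO, stable ADRB2 overexpression) incubated 18-20hr at 37C; compounds added from DMSO; agonist mix (1nM isoproterenol, 100uM IBMX, 25uM Ro-20-1724) added; 0.5hr RT; d2-cAMP and anti-cAMP-cryptate added; 1hr RT; 665/615 nm read.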

[17] = target: Beta-2 adrenergic receptor (Homo sapiens) (UniProt P07550); test: Adrenergic beta2 receptor (ADRB2) small molecule agonists, cell-based qHTS assay (AID 1963593);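 note: CHO cells stably overexpressing human ADRB2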
Summary of the method: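 CHO cells stably over-expressing ADRB2 were plated overnight at 37C, then dosed with compounds plus a stimulation mix containing 100uM IBMX and 25uM Ro-20-1724 for 0.5hr at room temperature. cAMP was measured by HTRF competition, 1hr.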

[18] = target: D(2) dopamine receptor (Homo sapiens) (UniProt P14416); test: Dopamine D2 receptor (DRD2) small molecule antagonists, cell-based qHTS assay (AID 1963595; active = well fitted inhibition curve with a large enough effect in the signal ratio in the repeat runs, with a control signal flat; the % refers to the signal ratio)
Summary of the method: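 In this cell-based antagonist screen, compounds act for 10 min at room temperature before a 30 min challenge with 12 nM quinpirole and 200 nM NKH477. cAMP is quantified by HTRF competition in DRD2-HEK293 cells containing 0.1 mM Ro20-1724.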

D(2) dopamine receptor (Homo sapiens), sequence (P14416 whole entry, looked up): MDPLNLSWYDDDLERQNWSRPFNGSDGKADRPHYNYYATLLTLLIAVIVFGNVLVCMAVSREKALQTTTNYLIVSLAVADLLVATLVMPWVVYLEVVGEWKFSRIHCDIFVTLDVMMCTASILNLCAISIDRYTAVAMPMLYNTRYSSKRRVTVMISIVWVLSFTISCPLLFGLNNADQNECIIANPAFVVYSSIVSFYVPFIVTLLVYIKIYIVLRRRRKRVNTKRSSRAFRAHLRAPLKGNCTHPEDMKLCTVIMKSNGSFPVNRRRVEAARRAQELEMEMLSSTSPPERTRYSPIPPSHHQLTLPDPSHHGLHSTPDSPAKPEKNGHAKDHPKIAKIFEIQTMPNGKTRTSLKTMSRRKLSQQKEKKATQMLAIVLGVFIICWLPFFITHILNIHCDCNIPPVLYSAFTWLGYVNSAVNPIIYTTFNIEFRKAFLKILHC
5-hydroxytryptamine receptor 2A (Homo sapiens), sequence (P28223 whole entry, looked up): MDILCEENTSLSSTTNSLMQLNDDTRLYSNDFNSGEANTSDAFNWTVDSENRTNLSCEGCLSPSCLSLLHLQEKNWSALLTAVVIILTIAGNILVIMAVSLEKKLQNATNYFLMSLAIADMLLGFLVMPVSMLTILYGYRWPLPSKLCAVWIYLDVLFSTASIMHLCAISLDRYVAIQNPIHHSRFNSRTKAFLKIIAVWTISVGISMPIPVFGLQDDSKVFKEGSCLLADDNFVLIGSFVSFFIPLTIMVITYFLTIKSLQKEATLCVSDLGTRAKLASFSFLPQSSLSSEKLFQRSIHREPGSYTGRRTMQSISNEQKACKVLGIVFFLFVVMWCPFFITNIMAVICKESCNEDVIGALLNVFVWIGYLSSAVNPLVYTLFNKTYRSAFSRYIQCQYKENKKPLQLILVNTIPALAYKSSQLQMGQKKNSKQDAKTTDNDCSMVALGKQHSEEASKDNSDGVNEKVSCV
Muscarinic acetylcholine receptor M1 (Homo sapiens), sequence (P11229 whole entry, looked up): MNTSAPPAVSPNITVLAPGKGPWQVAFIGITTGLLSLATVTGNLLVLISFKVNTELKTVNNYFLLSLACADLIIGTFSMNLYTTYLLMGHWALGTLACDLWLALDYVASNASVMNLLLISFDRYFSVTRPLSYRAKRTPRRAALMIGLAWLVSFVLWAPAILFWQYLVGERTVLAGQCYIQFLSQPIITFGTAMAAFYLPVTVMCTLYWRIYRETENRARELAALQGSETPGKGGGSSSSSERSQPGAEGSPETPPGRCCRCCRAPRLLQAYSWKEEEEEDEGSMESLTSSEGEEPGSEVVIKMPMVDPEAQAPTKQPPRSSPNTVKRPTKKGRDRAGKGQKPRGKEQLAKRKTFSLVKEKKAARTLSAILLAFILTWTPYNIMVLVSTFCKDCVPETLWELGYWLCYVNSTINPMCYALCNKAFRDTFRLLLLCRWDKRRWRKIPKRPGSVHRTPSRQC
KiSS-1 receptor (Homo sapiens), sequence (Q969F8 whole entry, looked up): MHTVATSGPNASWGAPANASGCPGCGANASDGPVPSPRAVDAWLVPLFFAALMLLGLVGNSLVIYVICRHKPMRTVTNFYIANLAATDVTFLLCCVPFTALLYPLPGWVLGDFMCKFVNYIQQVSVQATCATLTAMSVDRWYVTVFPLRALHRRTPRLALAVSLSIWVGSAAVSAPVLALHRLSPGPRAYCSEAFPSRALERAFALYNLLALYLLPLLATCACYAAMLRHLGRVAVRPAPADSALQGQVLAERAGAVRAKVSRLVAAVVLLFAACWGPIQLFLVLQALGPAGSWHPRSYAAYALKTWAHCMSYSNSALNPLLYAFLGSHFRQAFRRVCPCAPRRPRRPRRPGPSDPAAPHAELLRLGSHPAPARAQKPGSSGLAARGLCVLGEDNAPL
Gonadotropin-releasing hormone receptor (Homo sapiens), sequence (P30968 whole entry, looked up): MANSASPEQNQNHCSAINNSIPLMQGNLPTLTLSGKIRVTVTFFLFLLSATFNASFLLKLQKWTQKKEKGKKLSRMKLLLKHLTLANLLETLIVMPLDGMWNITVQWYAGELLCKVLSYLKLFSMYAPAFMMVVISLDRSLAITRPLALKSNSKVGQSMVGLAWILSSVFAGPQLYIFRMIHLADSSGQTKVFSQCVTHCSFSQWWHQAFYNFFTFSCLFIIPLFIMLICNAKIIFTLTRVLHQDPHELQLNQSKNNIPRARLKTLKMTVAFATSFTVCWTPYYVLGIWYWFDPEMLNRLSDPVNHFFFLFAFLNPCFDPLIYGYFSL
Beta-2 adrenergic receptor (Homo sapiens), sequence (P07550 whole entry, looked up): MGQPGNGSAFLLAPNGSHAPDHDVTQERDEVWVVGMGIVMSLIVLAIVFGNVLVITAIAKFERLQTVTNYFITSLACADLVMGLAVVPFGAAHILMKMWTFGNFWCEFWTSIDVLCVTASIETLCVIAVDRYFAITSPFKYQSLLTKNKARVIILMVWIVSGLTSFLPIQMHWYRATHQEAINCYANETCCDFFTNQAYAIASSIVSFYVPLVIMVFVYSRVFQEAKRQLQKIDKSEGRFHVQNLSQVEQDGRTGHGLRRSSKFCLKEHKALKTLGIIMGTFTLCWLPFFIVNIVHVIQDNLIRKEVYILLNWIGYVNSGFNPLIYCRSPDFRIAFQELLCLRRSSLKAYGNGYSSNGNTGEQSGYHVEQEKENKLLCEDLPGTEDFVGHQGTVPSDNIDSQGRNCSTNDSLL

Structure (SMILES) | Potency [1] | Potency [2] | Potency [3] | Potency [4] | Potency [5] | Potency [6] | Potency [7] | Potency [8] | Potency [9] | Potency [10] | Potency [11] | Potency [12] | Potency [13] | Potency [14] | Potency [15] | Potency [16] | Potency [17] | Potency [18]
Cc1oc(=O)oc1CN1CCN(c2cc3c(cc2F)c(=O)c(C(=O)O)c2n3C(C)S2)CC1 (centres undefined) | inactive | inactive | inactive | inactive | inactive | inactive | inactive | inactive | inactive | inactive | inactive | inactive | inactive | – | – | – | – | –
CC(=O)Nc1ccc(OCCOCCOc2ccc(NC(C)=O)cc2)cc1 | inactive | inactive | inactive | inactive | inactive | inactive | inactive | inactive | inactive | – | inactive | inactive | inactive | inactive | inactive | inactive | inactive | inactive
CC(Cc1ccccc1)(NC(=O)CN)c1ccccc1 (centres undefined) | inactive | inactive | inactive | inactive | inactive | inactive | inactive | inactive | inactive | inactive | inactive | – | – | inactive | inactive | inactive | inactive | inactive
OC(C#CCN1CCCC1)(c1ccccc1)c1ccccc1 | inactive | inactive | inactive | inactive | inactive | inactive | inactive | inactive | inactive | inactive | – | inactive | inactive | inactive | inactive | inactive | – | inactive
CC/C=C\CC/C=C/CO | inactive | inactive | inactive | inactive | inactive | inactive | inactive | inactive | inactive | inactive | inactive | – | inactive | inactive | inactive | inactive | – | inactive
Cc1ccccc1Br | inactive | inactive | inactive | inactive | inactive | inactive | inactive | inactive | inactive | inactive | inactive | – | inactive | inactive | inactive | inactive | inactive | –
CC(C)CC(C)(C)C | inactive | inactive | inactive | inactive | inactive | inactive | inactive | inactive | inactive | inactive | inactive | inactive | inactive | – | – | – | – | inactive
Cc1nc2ccccc2c(=O)o1 | inactive | inactive | inactive | inactive | inactive | inactive | inactive | inactive | inactive | inactive | – | inactive | – | inactive | inactive | inactive | – | inactive
COC(=O)C(C)=O | inactive | inactive | inactive | inactive | inactive | inactive | inactive | inactive | inactive | inactive | – | inactive | – | inactive | inactive | inactive | – | inactive
Clc1nc2ccccc2nc1Cl | inactive | 55.1 µM (active) | inactive | inactive | inactive | inactive | inactive | inactive | inactive | – | inactive | inactive | inactive | inactive | inactive | inactive | – | inactive
CCC(C)N (centres undefined) | inactive | inactive | inactive | inactive | inactive | inactive | inactive | inactive | inactive | – | inactive | inactive | inactive | inactive | inactive | inactive | – | inactive
C1C2OC2C2C1C1CC2C2OC12 (centres undefined) | inactive | inactive | inactive | inactive | inactive | inactive | inactive | inactive | inactive | inactive | – | inactive | inactive | inactive | inactive | inactive | – | inactive
CCCCCOC(=O)COc1cc(N2C(=O)C3=C(CCCC3)C2=O)c(F)cc1Cl | inactive | 61.1 µM (active) | inactive | inactive | inactive | inactive | inactive | inactive | inactive | inactive | – | inactive | inactive | inactive | – | – | – | inactive
O=C1NC(=O)c2cccc3cccc1c23 | inactive | inactive | inactive | inactive | inactive | inactive | inactive | inactive | inactive | inactive | inactive | – | – | – | inactive | inactive | – | inactive

From PubChem BioAssay (Tox21)
